HEK293 tox: Cytotoxic Profiling in HEK 293 Cell Line of Diverse Libraries Using Quantitative High-Throughput Screening. actives 6.6% (n = 94,000). Potency, µM (highest dose often 115 µM), inactives show at the highest dose activity change, negative = cytotoxicity, usual class: inhibitors. HEK 293 viability, ATP luminescence (CellTiter-Glo), 48-72 h; further: nearly all actives have a fitted effect of over 60% in size
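CellTiter-Glo luminescence (cellular ATP) was read after 48 or 72 hr of compound exposure at 37 degree Celsius. Cells were HEK 293 plated at 250 cells/well.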
NPR1 antag: Natriuretic polypeptide receptor (hNpr1) antagonism - Primary qHTS. Atrial natriuretic peptide receptor 1 (Homo sapiens), P16066. HEK293 hNpr1 GloSensor cGMP, ANP-stimulated luminescence. Potency, µM (titrated, usually from 46.3 µM), for inactives: at the highest dose activity change, negative = inhibition, actives largely listed as inhibitors. actives 1.6% (n = 76,000); calls by dose curve; further: nearly all actives have a fitted effect of over 60% in size
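Compound pre-incubated 30 min at room temperature on GloSensor-loaded HEK293 cells stably carrying hNpr1 and the pGS-40F cGMP biosensor. Stimulation uses hNppA at 0.1 nM final; luminescence is taken at baseline and 20 min post-agonist.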
3T3 cytotox: Cytotoxic Profiling in NIH 3T3 Cell Line of Diverse Libraries Using Quantitative High-Throughput Screening; Potency, µM (titrated, usually from 96.7 µM), inactives show at the highest dose activity change, negative = cytotoxicity, usual class: inhibitors; actives 4.3% (n = 94,000); NIH 3T3 viability, CellTiter-Glo ATP luminescence, 48-72 h; further: nearly all actives have a fitted effect of over 55% in size
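Mouse fibroblast NIH 3T3 cells, 400 per well, received compound via pintool and were incubated for 48 or 72 hr prior to CellTiter-Glo ATP luminescence measurement.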
GPT2 inhibitor: Primary qHTS assay for inhibitors of Glutamate pyruvate transaminase 2 (GPT2); Recombinant GPT2, coupled pyruvate oxidase/HRP Amplex Red fluorescence; Potency, µM (series often up to 57.7 µM), without a hit: top-dose activity change, negative = inhibition, actives largely listed as inhibitors; Alanine aminotransferase 2 (Homo sapiens), Q8TD30; AID 1671188, 2021; actives 0.25% (n = 100,000); further: nearly all actives have a fitted effect of over 60% in size
Target sequence (Q8TD30 whole entry, looked up): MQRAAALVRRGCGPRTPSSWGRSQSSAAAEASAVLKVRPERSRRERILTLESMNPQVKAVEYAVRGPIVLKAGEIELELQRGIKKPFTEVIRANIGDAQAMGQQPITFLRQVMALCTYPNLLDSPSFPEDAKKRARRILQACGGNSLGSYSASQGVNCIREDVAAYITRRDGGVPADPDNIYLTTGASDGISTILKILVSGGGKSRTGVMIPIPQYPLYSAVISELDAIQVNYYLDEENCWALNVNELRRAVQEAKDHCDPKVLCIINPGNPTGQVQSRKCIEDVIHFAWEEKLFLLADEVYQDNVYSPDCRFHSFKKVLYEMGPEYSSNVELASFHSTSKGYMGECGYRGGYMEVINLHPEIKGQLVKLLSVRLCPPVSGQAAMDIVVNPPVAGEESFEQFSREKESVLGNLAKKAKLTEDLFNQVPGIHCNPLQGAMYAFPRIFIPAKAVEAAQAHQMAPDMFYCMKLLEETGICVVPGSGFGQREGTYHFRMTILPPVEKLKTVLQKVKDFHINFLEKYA
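GPT2 10ng/uL, a-KG 250uM, L-Ala 2mM, HEPES pH7.5 + 0.0001% Tween; 30 min RT. Then Amplex mix (PO/HRP/ThPP), 30 min RT dark, fluorescence. AOA 50uM used as positive control.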
Luciferase inh: Firefly luciferase inhibition profiling of diverse chemical library using quantitative high-throughput screening; actives 2.5% (n = 76,000); purified P. pyralis luciferase, luminescence, biochemical; AID 1347043, 2019; Luciferin 4-monooxygenase (Photinus pyralis), P08659; Potency, µM (top dose mostly 115 µM), actives largely listed as inhibitors; further: nearly all actives have a fitted effect of over 65% in size
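Cell-free enzyme assay, 10nM P. pyralis luciferase, luciferin and ATP each at 10uM. Inhibition profiled over a 6-point titration, read as luminescence.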
Numbers without * were called inactive; i = inactive; ? = inconclusive; . = not tested or not shown; [ ] = dose if it differs, or a comment. Hits are enriched below; roughly 10% of the tested compounds scored in any of these assays. Unless noted, the call rests on the fitted dose curve; in most records, active means well fitted curve in the direction sought with a large enough effect; inconclusive means small, poorly fitted or top-dose-only effect, or another doubt; inactive means no such curve, though single readings can be large; an effect the other way counts as inactive or inconclusive. On the % scale 0 is the no-effect control and ±100 the full control effect; potency means the concentration at half of the fitted maximal effect.

SMILES | HEK293 tox | NPR1 antag | 3T3 cytotox | GPT2 inhibitor | Luciferase inh
Cc1noc([C@H]2CCN(C(=O)CC3CCCC3)C[C@H]2NC(=O)C2CC2)n1 | -27% | . | -16% | 2% | .
O=C(NC1CCCN(Cc2ccc(-c3cncnc3)cc2)C1)c1ccccn1 (stereo not drawn) | ? | . | -4% | -8% | .
CCOC(=O)[C@@H]1CN(C(=O)c2ccno2)[C@H]2c3ccccc3O[C@@H]12 | -17% | . | ? | . | .
COc1ccc(-c2noc([C@@H]3Cc4nc[nH]c4CN3Cc3ccc(CO)o3)n2)cc1 | -24%[172 µM] | -5%[70.6 µM] | -25%[138 µM] | 3%[88.5 µM] | 40µM*
CC1(CNc2ccccc2)COc2ccc(C(=O)Nc3ccc4[nH]ccc4c3)cc2N1 (stereo not drawn) | ? | -28%[70.6 µM] | 40µM* | -6%[88.5 µM] | 10µM*
CNC(=O)C1CCCCN1Cc1ccc(-c2ccsc2)cc1 (stereo not drawn) | ? | . | ? | -1%[88.5 µM] | .
C=CCOc1cc(C)c2c(c1C)[C@H](O)C([C@H](C)C(=O)N(C)Cc1ccccc1)CC2 (stereo partly drawn) | ? | -5%[70.6 µM] | 71µM* | -4%[88.5 µM] | i
CN(C)c1ncc2c(n1)C(C)(C(=O)NCc1cccc(Cl)c1)CCC2 (stereo not drawn) | 100µM* | -22%[70.6 µM] | ? | 4%[88.5 µM] | i
CC1(CCCCN2CCOCC2)COc2ccc(C(=O)Nc3ccc(Cl)cc3)cc2N1 (stereo not drawn) | 50µM* | -12% | ? | -6% | ?
COc1ccccc1-c1cccc(CN2CCC(NC(=O)NC3CCCC3)CC2)c1 | 40µM* | . | 28µM* | -5% | .
O=C(NCC1CN(Cc2cccc(O)c2)CC12CN(c1ccccc1)C2)c1ccccc1 (stereo not drawn) | ? | -18%[70.6 µM] | 28µM* | -5%[88.5 µM] | i
Cc1ccc2nc(CO[C@H]3CN(Cc4ccc(F)c(F)c4)C[C@H]3F)[nH]c2c1 | ? | -27%[70.6 µM] | ? | 3%[88.5 µM] | i
Cc1cc(N2CCC(NCc3noc(C)n3)CC2)nc(-c2ccccc2O)n1 | ? | -1% | ? | 1% | i
O=C1[C@@H]2C[C@@H](CN2Cc2nccs2)Oc2ccccc2N1Cc1ccc(OC(F)(F)F)cc1 | ? | -30% | ? | -21% | i
CCOC(=O)C1CCN(C(=O)CC(c2ccc3c(c2)OCO3)c2c[nH]c3ccccc23)CC1 (stereo not drawn) | ? | 0% | ? | -34% | i
Fc1ccc(-c2cc(CC3(NCc4ccc(OC(F)(F)F)cc4)COC3)no2)cc1 | 79µM* | ? | 100µM* | -11%[88.5 µM] | i
CN(C)c1ccc(CN2CCC3(C2)C(=O)N(Cc2ccccc2)c2ccccc23)cc1 (stereo not drawn) | 35µM* | -11% | ? | i | i
COc1cccc(CCC2CCCN(C(=O)c3ccoc3C)C2)c1 (stereo not drawn) | 32µM* | -2% | ? | -4% | i
C=CCOC(=O)C1=C(C)N=C2SC=C(CC(=O)N3CCCC3)N2C1c1ccc(OC)cc1OC (stereo not drawn) | ? | -17% | -18% | -1% | i
Cc1cc(-c2ccnc(-c3nnc(C)n3CCN3CCOCC3)c2)ccn1 | -6%[172 µM] | 1%[70.6 µM] | 89µM* | i | i
CCNC(=O)O[C@H]1C(=O)N(C)C2(CCN([S+](=O)([O-])c3cccs3)CC2)[C@@H]1C(=O)OCC | -15% | . | ? | . | .
O=C(NC1CC1)c1cn2cc(-c3ccc(C(F)(F)F)cc3)sc2n1 | -22% | . | -38% | -12% | .
O=C1NC(=NC2CCCCC2)C2(CCN(Cc3cccnc3)CC2)N1c1cc(F)cc(F)c1 | i | . | 28µM* | -8% | .

Bioassay records deposited in PubChem by National Center for Advancing Translational Sciences (NCATS).
